In the supplement of paper PMC10849652:
About 7,900 targets were measured; listed, in parts, are those with a hit and a random draw of the rest. About 0.6% of all pairs of compound and target were hits. Unmarked numbers belong to inactive results.

Experiments:
Assay in all cases: log2 fold change, soluble protein after heating vs DMSO (PISA); higher = thermal stabilisation; K562 cells, 10 uM, 30 min; active = over 0.2 and 3.5 SD of the protein, either way, in both replicates (recomputed)
erlotinib = compound: C#Cc1cccc(Nc2ncnc3cc(OCCOC)c(OCCOC)cc23)c1 [erlotinib]
Outline: (§1)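 Soluble protein was quantified by TMTpro 16plex LC-MS/MS after channel sums were equalised. It was obtained as the supernatant after 21,000xg for 90 min from pooled aliquots of K562 cells (2×10^6 cells/mL, 10 μM compound, 30 min) heated for 3 min across 48°C-58°C and extracted in PBS with 0.5% NP-40 at 4°C. Thermal stability values are relative to control samples and come from duplicates. They are given as log2 fold changes.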

[1] = compound: C/C(=N\NC(=O)C1=CC(=CC=C1)S(=O)(=O)N2CCOCC2)/C3=C(C=CC(=C3)Cl)O
Outline: as §1

[2] = compound: C1=CC(=C(C=C1Cl)C2=NC3=NC=CN=C3C(=N2)NC4=CC=NC=C4)F
Outline: as §1

[3] = compound: C1=CC(=CC=C1C2=NC3=C(N2)C=C(C=C3)C(=O)N)OC4=CC=C(C=C4)Cl
Outline: as §1

[4] = compound: C1=CC2=C(C=CC(=C2)/C=C\3/C(=O)NC(=NCC4=CC=CS4)S3)N=C1
Outline: as §1

[5] = compound: C1=CC2=NC=CN=C2C=C1/C=C/3\C(=O)NC(=O)S3
Outline: as §1

[6] = compound: C1=CC=C(C=C1)C2=NC(=C(N2)C3=CC=NC=C3)C4=CC(=C(C=C4)Cl)O
Outline: as §1

[7] = compound: C1=CC=C2C(=C1)C3=NNC4=CC=CC(=C43)C2=O
Outline: as §1

[8] = compound: C1CCN(C1)C(=O)NC2=CC=CC(=C2)NC3=NC=C(C(=N3)NCCC4=CN=CN4)Br
Outline: as §1

[9] = compound: C1CN(CCC1(CC2=CC=C(C=C2)Cl)N)C3=NC=NC4=C3C=CN4
Outline: as §1

UniProt Q9P287, sequence (Q9P287 whole entry, looked up): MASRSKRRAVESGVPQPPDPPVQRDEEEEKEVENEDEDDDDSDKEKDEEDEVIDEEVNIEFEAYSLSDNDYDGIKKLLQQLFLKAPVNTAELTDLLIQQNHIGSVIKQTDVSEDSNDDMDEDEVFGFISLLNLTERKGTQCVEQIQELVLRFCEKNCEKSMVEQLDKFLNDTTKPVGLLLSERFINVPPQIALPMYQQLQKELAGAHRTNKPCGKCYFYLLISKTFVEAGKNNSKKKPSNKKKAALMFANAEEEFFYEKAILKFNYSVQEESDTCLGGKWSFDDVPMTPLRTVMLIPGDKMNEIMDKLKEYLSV
UniProt Q9Y487, sequence (Q9Y487 whole entry, looked up): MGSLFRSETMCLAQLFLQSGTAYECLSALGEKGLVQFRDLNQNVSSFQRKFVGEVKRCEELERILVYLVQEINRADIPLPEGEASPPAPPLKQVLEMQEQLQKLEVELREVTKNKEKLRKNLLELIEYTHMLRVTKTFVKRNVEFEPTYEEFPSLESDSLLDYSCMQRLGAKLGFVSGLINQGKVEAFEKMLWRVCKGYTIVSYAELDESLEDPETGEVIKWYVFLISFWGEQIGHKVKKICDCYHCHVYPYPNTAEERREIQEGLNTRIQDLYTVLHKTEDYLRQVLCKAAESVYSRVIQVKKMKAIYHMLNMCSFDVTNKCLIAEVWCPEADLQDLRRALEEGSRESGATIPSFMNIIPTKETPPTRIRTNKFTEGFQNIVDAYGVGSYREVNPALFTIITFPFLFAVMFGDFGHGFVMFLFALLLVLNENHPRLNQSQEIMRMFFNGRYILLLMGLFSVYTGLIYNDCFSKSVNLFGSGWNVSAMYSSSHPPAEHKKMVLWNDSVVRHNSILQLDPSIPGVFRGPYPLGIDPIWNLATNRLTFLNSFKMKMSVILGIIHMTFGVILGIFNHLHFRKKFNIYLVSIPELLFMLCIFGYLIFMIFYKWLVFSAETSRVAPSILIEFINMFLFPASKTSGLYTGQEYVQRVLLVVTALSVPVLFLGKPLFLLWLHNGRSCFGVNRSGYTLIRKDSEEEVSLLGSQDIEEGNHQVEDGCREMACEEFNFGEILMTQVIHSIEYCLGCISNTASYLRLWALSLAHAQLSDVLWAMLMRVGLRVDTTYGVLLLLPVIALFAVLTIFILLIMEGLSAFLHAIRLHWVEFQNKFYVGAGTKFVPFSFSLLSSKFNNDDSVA
UniProt Q2TAA5, sequence (Q2TAA5 whole entry, looked up): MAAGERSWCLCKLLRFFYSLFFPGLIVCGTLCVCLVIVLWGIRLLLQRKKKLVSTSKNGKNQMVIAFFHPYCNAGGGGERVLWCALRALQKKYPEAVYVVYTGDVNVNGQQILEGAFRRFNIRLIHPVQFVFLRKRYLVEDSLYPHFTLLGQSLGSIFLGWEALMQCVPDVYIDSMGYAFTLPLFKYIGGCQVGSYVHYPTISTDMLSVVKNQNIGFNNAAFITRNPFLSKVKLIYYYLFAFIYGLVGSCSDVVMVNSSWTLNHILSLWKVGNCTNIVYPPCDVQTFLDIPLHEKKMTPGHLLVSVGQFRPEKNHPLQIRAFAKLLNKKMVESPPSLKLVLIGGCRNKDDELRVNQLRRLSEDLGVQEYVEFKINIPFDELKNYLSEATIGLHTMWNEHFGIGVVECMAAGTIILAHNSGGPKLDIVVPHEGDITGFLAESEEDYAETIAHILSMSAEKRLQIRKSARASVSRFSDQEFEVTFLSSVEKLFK
UniProt Q96GS6, sequence (Q96GS6 whole entry, looked up): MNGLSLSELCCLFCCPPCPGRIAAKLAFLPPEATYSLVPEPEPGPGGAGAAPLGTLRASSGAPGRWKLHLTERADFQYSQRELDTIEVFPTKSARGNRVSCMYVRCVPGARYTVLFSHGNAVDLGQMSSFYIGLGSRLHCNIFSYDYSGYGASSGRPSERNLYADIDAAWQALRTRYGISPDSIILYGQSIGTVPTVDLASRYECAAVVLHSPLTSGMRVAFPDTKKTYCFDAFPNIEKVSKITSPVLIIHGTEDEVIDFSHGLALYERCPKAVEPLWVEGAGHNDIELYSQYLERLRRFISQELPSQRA
UniProt P08758, sequence (P08758 whole entry, looked up): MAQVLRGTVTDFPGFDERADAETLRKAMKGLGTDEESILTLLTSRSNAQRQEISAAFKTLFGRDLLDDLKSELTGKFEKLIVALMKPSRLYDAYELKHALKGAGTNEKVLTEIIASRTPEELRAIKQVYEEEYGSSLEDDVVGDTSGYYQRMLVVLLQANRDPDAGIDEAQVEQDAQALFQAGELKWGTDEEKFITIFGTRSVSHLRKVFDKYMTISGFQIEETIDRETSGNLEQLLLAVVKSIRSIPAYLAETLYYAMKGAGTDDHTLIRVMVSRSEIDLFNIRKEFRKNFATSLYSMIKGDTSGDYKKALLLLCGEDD
UniProt Q8TDN6, sequence (Q8TDN6 whole entry, looked up): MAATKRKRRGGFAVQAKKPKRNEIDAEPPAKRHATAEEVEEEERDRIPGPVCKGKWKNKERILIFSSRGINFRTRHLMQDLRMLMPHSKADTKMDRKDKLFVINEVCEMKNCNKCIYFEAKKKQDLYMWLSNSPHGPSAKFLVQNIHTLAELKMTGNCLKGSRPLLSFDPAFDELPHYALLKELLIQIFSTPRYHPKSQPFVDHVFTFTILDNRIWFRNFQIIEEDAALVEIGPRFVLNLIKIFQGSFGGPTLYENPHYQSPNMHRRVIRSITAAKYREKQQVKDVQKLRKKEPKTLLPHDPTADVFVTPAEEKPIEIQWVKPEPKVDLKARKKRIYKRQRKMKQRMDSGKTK
UniProt Q9H0E9, sequence (Q9H0E9 whole entry, looked up): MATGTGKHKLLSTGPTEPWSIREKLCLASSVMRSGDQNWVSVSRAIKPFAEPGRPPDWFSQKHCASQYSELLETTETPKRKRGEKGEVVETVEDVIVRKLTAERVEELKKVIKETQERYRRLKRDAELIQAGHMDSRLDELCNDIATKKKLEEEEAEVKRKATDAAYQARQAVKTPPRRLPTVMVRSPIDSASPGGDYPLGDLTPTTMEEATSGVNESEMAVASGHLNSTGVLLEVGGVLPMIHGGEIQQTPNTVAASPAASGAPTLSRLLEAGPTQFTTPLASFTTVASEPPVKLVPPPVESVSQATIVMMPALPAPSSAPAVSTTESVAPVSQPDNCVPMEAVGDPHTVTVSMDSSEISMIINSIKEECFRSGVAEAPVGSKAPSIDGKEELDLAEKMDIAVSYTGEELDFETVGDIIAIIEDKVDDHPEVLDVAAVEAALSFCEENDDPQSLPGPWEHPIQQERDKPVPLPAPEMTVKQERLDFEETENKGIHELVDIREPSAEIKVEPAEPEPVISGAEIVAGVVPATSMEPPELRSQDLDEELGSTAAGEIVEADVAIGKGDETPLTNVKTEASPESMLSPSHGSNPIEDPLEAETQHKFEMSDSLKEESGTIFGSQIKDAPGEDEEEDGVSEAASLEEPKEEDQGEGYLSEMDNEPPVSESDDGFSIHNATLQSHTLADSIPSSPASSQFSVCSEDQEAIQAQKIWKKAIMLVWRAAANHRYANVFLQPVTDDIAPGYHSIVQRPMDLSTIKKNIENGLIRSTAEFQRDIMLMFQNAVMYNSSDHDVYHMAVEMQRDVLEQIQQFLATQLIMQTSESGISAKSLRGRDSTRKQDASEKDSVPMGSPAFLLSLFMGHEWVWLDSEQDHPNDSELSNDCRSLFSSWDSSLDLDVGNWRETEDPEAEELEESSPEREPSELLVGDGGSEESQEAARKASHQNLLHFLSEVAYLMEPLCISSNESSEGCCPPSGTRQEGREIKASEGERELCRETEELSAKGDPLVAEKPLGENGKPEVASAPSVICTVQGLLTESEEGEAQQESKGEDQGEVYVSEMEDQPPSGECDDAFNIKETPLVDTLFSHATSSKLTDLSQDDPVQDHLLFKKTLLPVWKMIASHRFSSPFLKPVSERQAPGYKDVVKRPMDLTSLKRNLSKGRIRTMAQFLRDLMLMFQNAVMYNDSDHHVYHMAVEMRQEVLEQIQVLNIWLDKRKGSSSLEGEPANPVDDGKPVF
UniProt Q6P6C2, sequence (Q6P6C2 whole entry, looked up): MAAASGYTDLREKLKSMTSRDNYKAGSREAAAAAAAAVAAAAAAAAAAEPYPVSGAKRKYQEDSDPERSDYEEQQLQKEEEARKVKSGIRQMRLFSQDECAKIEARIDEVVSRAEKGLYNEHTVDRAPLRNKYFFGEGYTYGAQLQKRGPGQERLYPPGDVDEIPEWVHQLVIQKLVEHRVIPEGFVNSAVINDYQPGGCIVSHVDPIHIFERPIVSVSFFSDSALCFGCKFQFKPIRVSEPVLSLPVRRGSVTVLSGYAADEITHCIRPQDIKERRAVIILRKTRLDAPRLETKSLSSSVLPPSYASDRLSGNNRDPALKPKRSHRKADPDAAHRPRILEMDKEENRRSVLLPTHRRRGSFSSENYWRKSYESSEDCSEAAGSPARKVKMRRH
UniProt Q9UII2, sequence (Q9UII2 whole entry, looked up): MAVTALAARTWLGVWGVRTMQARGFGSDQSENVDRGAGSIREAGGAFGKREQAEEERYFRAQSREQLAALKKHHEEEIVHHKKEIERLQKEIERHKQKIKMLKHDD
UniProt Q53FZ2, sequence (Q53FZ2 whole entry, looked up): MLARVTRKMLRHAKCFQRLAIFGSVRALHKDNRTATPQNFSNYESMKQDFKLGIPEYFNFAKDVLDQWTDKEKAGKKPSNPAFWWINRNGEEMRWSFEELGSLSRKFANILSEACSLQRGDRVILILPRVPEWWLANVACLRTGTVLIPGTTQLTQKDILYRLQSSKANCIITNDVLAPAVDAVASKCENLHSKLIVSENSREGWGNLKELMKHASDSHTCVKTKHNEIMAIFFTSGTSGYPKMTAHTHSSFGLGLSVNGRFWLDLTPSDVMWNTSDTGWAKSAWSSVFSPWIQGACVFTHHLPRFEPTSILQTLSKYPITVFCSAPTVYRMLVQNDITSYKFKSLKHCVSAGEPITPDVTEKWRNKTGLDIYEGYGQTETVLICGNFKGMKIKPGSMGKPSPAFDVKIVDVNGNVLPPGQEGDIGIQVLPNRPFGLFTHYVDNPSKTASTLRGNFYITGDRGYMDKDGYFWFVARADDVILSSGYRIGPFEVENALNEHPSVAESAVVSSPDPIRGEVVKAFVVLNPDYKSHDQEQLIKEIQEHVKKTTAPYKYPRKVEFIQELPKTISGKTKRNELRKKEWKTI

Row | Target | log2 fold change (erlotinib) | log2 fold change [1] | log2 fold change [2] | log2 fold change [3] | log2 fold change [4] | log2 fold change [5] | log2 fold change [6] | log2 fold change [7] | log2 fold change [8] | log2 fold change [9]
1 | ATP5IF1 (UniProt Q9UII2) | 0.001 | -0.122 | 0.032 | -0.005 | -0.104 | 0.007 | -0.051 | 0.153 | 0.053 | 0.032
2 | ACSM3 (UniProt Q53FZ2) | 0.078 | 0.01 | 0.076 | -0.235 | 0.088 | -0.009 | -0.078 | -0.072 | 0.009 | 0.01
3 | ABHD17A isoform 2 (UniProt Q96GS6) | 0 | -0.011 | -0.028 | 0.223 | 0.035 | 0.042 | 0.017 | 0.008 | -0.068 | 0.11
4 | ATP6V0A2 (UniProt Q9Y487) | -0.009 | 0 | -0.045 | 0.031 | -0.025 | 0.031 | 0.024 | 0.041 | -0.016 | 0.002
5 | AGPAT5 (UniProt Q9NUQ2) | 0.042 | -0.019 | -0.003 | 0.014 | 0.009 | 0.048 | 0.07 | -0.001 | -0.017 | 0.079
6 | AHSA1 (UniProt O95433) | 0.007 | 0.011 | 0.081 | -0.015 | 0.012 | 0.037 | 0.013 | 0.039 | -0.006 | 0.023
7 | ARFRP1 (UniProt Q13795) | -0.018 | -0.017 | 0.096 | 0.008 | 0.12 | 0.048 | 0.057 | 0.015 | -0.013 | 0.032
8 | BTBD6 (UniProt Q96KE9) | 0.407 | -0.706 (active) | 0.165 | -0.188 | 0.016 | -0.057 | 0.3 | 0.081 | -0.19 | 0.185
9 | ALDH2 (UniProt P05091) | -0.009 | 0.121 | 0.039 | 0.021 | 0.096 | 0.022 | -0.019 | 0.097 | -0.041 | 0.02
10 | BRIP1 (UniProt Q9BX63) | -0.009 | 0.076 | -0.153 | 0.018 | 0.075 | -0.082 | -0.048 | 0.023 | -0.064 | -0.045
11 | BRIX1 (UniProt Q8TDN6) | -0.093 | -0.05 | -0.415 | -0.089 | 0.003 | 0.046 | -0.046 | -0.167 | 0.017 | -0.387
12 | ATP7B (UniProt P35670) | -0.005 | 0.073 | -0.037 | 0.051 | 0.119 | 0.01 | 0.077 | -0.009 | -0.075 | -0.052
13 | ALG5 (UniProt Q9Y673) | -0.008 | 0.014 | 0.071 | 0.008 | 0.023 | 0.003 | 0.009 | 0.048 | -0.026 | -0.007
14 | ARL6IP6 (UniProt Q8N6S5) | 0.064 | 0.116 | -0.102 | 0.034 | -0.006 | 0.001 | 0.201 | -0.087 | 0.01 | -0.036
15 | ATP6AP1 (UniProt Q15904) | -0.009 | -0.031 | -0.036 | 0.029 | -0.08 | -0.022 | -0.128 | -0.004 | 0.01 | -0.079
16 | ANXA5 (UniProt P08758) | -0.012 | 0.1 | 0.06 | -0.039 | 0.009 | 0.002 | 0.013 | 0.038 | 0.022 | -0.012
17 | ADK (UniProt P55263) | 0.293 | -0.034 | 0.06 | -0.062 | 0.079 | 0.005 | 0.035 | 0.042 | -0.032 | 0.085
18 | ABCA4 (UniProt P78363) | 0.191 | -0.367 | 0.107 | -0.151 | 0.062 | -0.073 | 0.042 | 0.044 | 0.033 | 0.145
19 | BMP2K (UniProt Q9NSY1) | 0.079 | -0.16 | -0.016 | -0.024 | 0.178 | -0.042 | -0.012 | 0.388 (active) | 0.353 | -0.061
20 | ACADM isoform 2 (UniProt P11310) | -0.015 | 0.014 | 0.013 | 0.149 | 0.044 | 0.002 | 0.059 | -0.001 | 0.008 | 0.067
21 | ACAD9 (UniProt Q9H845) | -0.002 | 0.025 | 0.054 | 0.015 | 0.035 | 0.032 | 0.026 | -0.002 | -0.002 | 0.029
22 | BCLAF1 (UniProt Q9NYF8) | 0.036 | 0.075 | -0.046 | 0.082 | -0.304 | -0.018 | 0.143 | -0.063 | -0.089 | -0.15
23 | ARAF (UniProt P10398) | 0.014 | 0.096 | 0.061 | 0.014 | 0.26 | -0.012 | 0.077 | -0.187 | -0.017 | 0.035
24 | BRD8 (UniProt Q9H0E9) | -0.057 | -0.036 | -0.067 | 0.068 | -0.005 | 0.037 | -0.074 | -0.064 | 0.016 | -0.058
25 | BCCIP (UniProt Q9P287) | -0.024 | 0.045 | 0.019 | -0.027 | -0.029 | 0.015 | 0.013 | 0.035 | -0.036 | 0.114
26 | ALG11 (UniProt Q2TAA5) | -0.015 | 0.042 | 0.075 | 0.013 | 0.074 | 0.054 | 0.009 | -0.048 | -0.045 | -0.014
27 | AMFR (UniProt Q9UKV5) | 0.116 | 0 | -0.022 | -0.062 | -0.046 | 0.058 | 0.026 | -0.062 | 0.002 | -0.009
28 | ANAPC2 (UniProt Q9UJX6) | -0.028 | 0.064 | -0.002 | 0.018 | 0.002 | 0.144 | -0.029 | 0.022 | -0.033 | -0.022
29 | ATP1A1 (UniProt P05023) | 0.003 | 0.02 | 0.017 | -0.012 | -0.036 | 0.012 | -0.017 | -0.032 | -0.015 | 0.057
30 | ALKBH5 (UniProt Q6P6C2) | 0.176 | -0.637 (active) | -0.126 | 0.139 | 0.056 | -0.067 | 0.015 | -0.032 | -0.087 | 0.113
